Source: PubChem BioAssay (Tox21)
Activity calls are given as the source filed them. The call rests on the fitted dose curve; in most records, active means well fitted curve in the direction sought with a large enough effect in the repeat runs; inconclusive means weak or mixed curves; inactive means flat fitted curve, though single readings scatter.

test: qHTS assay to test for compound auto fluorescence at 535 nm (green) in HEK293 cells (AID 720680); details: green autofluorescence 485/535 nm; series mostly up to 91.3 µM; fluorescence, % of fluorescein: at the top concentration
On the % scale 0 is the no-effect control and ±100 the full control effect.

SMILES | fluorescence, % of fluorescein | outcome
CCOP(=S)(OCC)SCSCC | -0.0096% (inactive) | –
O=C(CCl)c1ccc(Cl)cc1Cl | – | inactive
O=C(OC1CCCCC1)c1ccccc1C(=O)OC1CCCCC1 | 0.0399% [at 95.7 µM] (inactive) | –
NCC(CC(=O)O)c1ccc(Cl)cc1 (centres undefined) | 0.0349% [at 46 µM] (inactive) | –
CN1[C@@H]2CC[C@H]1CC(OC(=O)c1cc(Cl)cc(Cl)c1)C2 (some centres undefined) | -0.0868% [at 46 µM] (inactive) | –
Clc1cc(Cl)c(Cl)c(Cl)c1 | -0.0123% (inactive) | –
ClCCCCBr | -0.0742% (inactive) | –

test: qHTS assay to test for compound auto fluorescence at 460 nm (blue) in HEK293 cell free culture (AID 720681); details: cell-free medium, autofluorescence 405/460 nm (blue); series mostly up to 91.3 µM; fluorescence, % of fluorescent control: at the top concentration
Outline: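 Compounds were added to cell-free DMEM with 10% FBS and fluorescence read directly. The blue channel used 405 nm excitation and 460 nm emission, with triamterene as the reference fluorophore.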

SMILES | fluorescence, % of fluorescent control | outcome
COc1nn(C(=O)NS(=O)(=O)c2ccccc2OC(F)(F)F)c(=O)n1C | -0.0005% (inactive) | –
COC(C)(C)CCC[C@H](C)C/C=C/C(C)=C/C(=O)OC(C)C | 0.0788% (inactive) | –
O=C1NCN(c2ccccc2)C12CCN(CCCOc1ccc(F)cc1)CC2 | 0.0167% [at 46 µM] (inactive) | –
CCC(Cl)CCl (centres undefined) | -0.0633% (inactive) | –
CCCC(=O)Cl | -0.0864% (inactive) | –
O=[Se]=O | 0.103% [at 46 µM] (inactive) | –
O=C(C(Cl)(Cl)Cl)C(Cl)(Cl)Cl | 0.103% [at 95.7 µM] (inactive) | –
CN(N=O)c1ccc([N+](=O)[O-])cc1 | -0.216% (inactive) | –
CC(=O)NC1CCSC1=O (centres undefined) | – | inactive
ClP(Cl)(Cl)(Cl)Cl | 0.0086% (inactive) | –
O=Cc1ccc2c(c1)OCO2 | -0.0766% (inactive) | –
O=S(=O)(O)C(F)(F)C(F)(F)C(F)(F)C(F)(F)F | 0.292% (inactive) | –
CCn1cc[n+](C)c1 | – | inactive
Oc1ccc(Cl)c(Cl)c1Cl | -0.0092% [at 95.7 µM] (inactive) | –
O=[N+]([O-])c1ccc(F)c([N+](=O)[O-])c1 | – | inactive
CNP(=O)(OC)Oc1ccc(C(C)(C)C)cc1Cl (centres undefined) | 0.0213% (inactive) | –
O=C(CBr)c1ccccc1 | 0.618% (inactive) | –

SMILES | fluorescence, % of fluorescent control | outcome
C=COC(C)=O | 0.0714% [at 95.7 µM] (inactive) | –
CC1C(=O)C[C@]2(C(C)C)C[C@H]12 (some centres undefined) | 0.0656% (inactive) | –
COc1nn(CSP(=S)(OC)OC)c(=O)s1 | -0.272% (inactive) | –
CCc1ccc(C(=O)NN(C(=O)c2cc(C)cc(C)c2)C(C)(C)C)cc1 | -0.275% (inactive) | –
CCOP(O)OCC | -0.115% (inactive) | –
CCCCCCCCCCOC(=O)c1ccccc1C(=O)OCCCCCCCCCC | -0.0105% (inactive) | –
CCCC(Cn1cncn1)c1ccc(Cl)cc1Cl (centres undefined) | -0.0159% (inactive) | –
CCOC(=O)COc1cc(-c2nn(C)c(OC(F)F)c2Cl)c(F)cc1Cl | -0.153% (inactive) | –
O=C(Nc1ccccc1)Nc1cnns1 | -0.153% (inactive) | –
CC(=O)[C@H]1CC[C@H]2[C@@H]3CC[C@H]4C[C@](C)(O)CC[C@]4(C)[C@H]3CC[C@]12C | -0.0618% [at 46 µM] (inactive) | –
CCOP(=S)(OCC)SCSCC | -0.181% (inactive) | –
O=C(CCl)c1ccc(Cl)cc1Cl | – | inactive
O=C(OC1CCCCC1)c1ccccc1C(=O)OC1CCCCC1 | 0.0226% [at 95.7 µM] (inactive) | –
NCC(CC(=O)O)c1ccc(Cl)cc1 (centres undefined) | -0.0089% [at 46 µM] (inactive) | –
CN1[C@@H]2CC[C@H]1CC(OC(=O)c1cc(Cl)cc(Cl)c1)C2 (some centres undefined) | 0.0114% [at 46 µM] (inactive) | –
Clc1cc(Cl)c(Cl)c(Cl)c1 | -0.192% (inactive) | –
ClCCCCBr | -0.011% (inactive) | –

test: qHTS assay to test for compound auto fluorescence at 535 nm (green) in HEK293 cell free culture (AID 720682); details: cell-free medium, green autofluorescence 485/535 nm, active compounds read high; series mostly up to 91.3 µM; activity change: at the top concentration
Outline: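 Intrinsic compound fluorescence is measured in culture medium containing 10% FBS, with excitation at 485 nm and detection at 535 nm, referenced to fluorescein.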

SMILES | activity change | outcome
COc1nn(C(=O)NS(=O)(=O)c2ccccc2OC(F)(F)F)c(=O)n1C | -0.104% (inactive) | –
COC(C)(C)CCC[C@H](C)C/C=C/C(C)=C/C(=O)OC(C)C | -0.0408% (inactive) | –
O=C1NCN(c2ccccc2)C12CCN(CCCOc1ccc(F)cc1)CC2 | -0.0009% [at 46 µM] (inactive) | –
CCC(Cl)CCl (centres undefined) | 0.0701% (inactive) | –
CCCC(=O)Cl | 0.0036% (inactive) | –
O=[Se]=O | -0.0239% [at 46 µM] (inactive) | –
O=C(C(Cl)(Cl)Cl)C(Cl)(Cl)Cl | 0.0079% [at 95.7 µM] (inactive) | –
CN(N=O)c1ccc([N+](=O)[O-])cc1 | 0.0124% (inactive) | –
CC(=O)NC1CCSC1=O (centres undefined) | – | inactive
ClP(Cl)(Cl)(Cl)Cl | -0.0298% (inactive) | –
O=Cc1ccc2c(c1)OCO2 | 0% (inactive) | –
O=S(=O)(O)C(F)(F)C(F)(F)C(F)(F)C(F)(F)F | 0.0897% [at 95.7 µM] (inactive) | –
CCn1cc[n+](C)c1 | – | inactive
Oc1ccc(Cl)c(Cl)c1Cl | 0.0382% [at 95.7 µM] (inactive) | –
O=[N+]([O-])c1ccc(F)c([N+](=O)[O-])c1 | – | inactive
CNP(=O)(OC)Oc1ccc(C(C)(C)C)cc1Cl (centres undefined) | 0.0144% (inactive) | –
O=C(CBr)c1ccccc1 | -0.149% (inactive) | –

SMILES | activity change | outcome
C=COC(C)=O | -0.115% [at 95.7 µM] (inactive) | –
CC1C(=O)C[C@]2(C(C)C)C[C@H]12 (some centres undefined) | -0.026% (inactive) | –
COc1nn(CSP(=S)(OC)OC)c(=O)s1 | -0.091% (inactive) | –
CCc1ccc(C(=O)NN(C(=O)c2cc(C)cc(C)c2)C(C)(C)C)cc1 | -0.0038% (inactive) | –
CCOP(O)OCC | 0.0023% (inactive) | –
CCCCCCCCCCOC(=O)c1ccccc1C(=O)OCCCCCCCCCC | 0.0375% (inactive) | –
CCCC(Cn1cncn1)c1ccc(Cl)cc1Cl (centres undefined) | -0.0022% (inactive) | –
CCOC(=O)COc1cc(-c2nn(C)c(OC(F)F)c2Cl)c(F)cc1Cl | -0.0939% (inactive) | –
O=C(Nc1ccccc1)Nc1cnns1 | -0.0561% (inactive) | –
CC(=O)[C@H]1CC[C@H]2[C@@H]3CC[C@H]4C[C@](C)(O)CC[C@]4(C)[C@H]3CC[C@]12C | 0.0099% [at 46 µM] (inactive) | –
CCOP(=S)(OCC)SCSCC | -0.0595% (inactive) | –
O=C(CCl)c1ccc(Cl)cc1Cl | – | inactive
O=C(OC1CCCCC1)c1ccccc1C(=O)OC1CCCCC1 | 0.0004% [at 95.7 µM] (inactive) | –
NCC(CC(=O)O)c1ccc(Cl)cc1 (centres undefined) | -0.0064% [at 46 µM] (inactive) | –
CN1[C@@H]2CC[C@H]1CC(OC(=O)c1cc(Cl)cc(Cl)c1)C2 (some centres undefined) | -0.01% [at 46 µM] (inactive) | –
Clc1cc(Cl)c(Cl)c(Cl)c1 | -0.0309% (inactive) | –
ClCCCCBr | -0.0146% (inactive) | –

test: qHTS assay to test for compound auto fluorescence at 590 nm (red) in HEK293 cell free culture (AID 720683); details: cell-free medium autofluorescence, Ex540/Em590 red; series mostly up to 91.3 µM; fluorescence, % of fluorescent control: at the top concentration
Outline: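 Cell-free wells of DMEM with 10% FBS received compound, and intrinsic fluorescence was read at excitation/emission 540/590 nm. Values expressed as equivalence to Rose Bengal sodium.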

SMILES | fluorescence, % of fluorescent control | outcome
COc1nn(C(=O)NS(=O)(=O)c2ccccc2OC(F)(F)F)c(=O)n1C | 0.235% (inactive) | –
COC(C)(C)CCC[C@H](C)C/C=C/C(C)=C/C(=O)OC(C)C | 0.0252% (inactive) | –
O=C1NCN(c2ccccc2)C12CCN(CCCOc1ccc(F)cc1)CC2 | -0.0335% [at 46 µM] (inactive) | –
CCC(Cl)CCl (centres undefined) | -0.0634% (inactive) | –
CCCC(=O)Cl | -0.187% (inactive) | –
O=[Se]=O | 0.0106% [at 46 µM] (inactive) | –
O=C(C(Cl)(Cl)Cl)C(Cl)(Cl)Cl | 0.32% [at 95.7 µM] (inactive) | –
CN(N=O)c1ccc([N+](=O)[O-])cc1 | 0.0759% (inactive) | –
CC(=O)NC1CCSC1=O (centres undefined) | – | inactive
ClP(Cl)(Cl)(Cl)Cl | 0.0981% (inactive) | –
O=Cc1ccc2c(c1)OCO2 | 0.0911% (inactive) | –
O=S(=O)(O)C(F)(F)C(F)(F)C(F)(F)C(F)(F)F | 0.825% (inactive) | –
CCn1cc[n+](C)c1 | – | inactive
Oc1ccc(Cl)c(Cl)c1Cl | -0.0387% [at 95.7 µM] (inactive) | –
O=[N+]([O-])c1ccc(F)c([N+](=O)[O-])c1 | – | inactive
CNP(=O)(OC)Oc1ccc(C(C)(C)C)cc1Cl (centres undefined) | -0.038% (inactive) | –
O=C(CBr)c1ccccc1 | 0.0051% (inactive) | –

SMILES | fluorescence, % of fluorescent control | outcome
C=COC(C)=O | 0.0156% [at 95.7 µM] (inactive) | –
CC1C(=O)C[C@]2(C(C)C)C[C@H]12 (some centres undefined) | -0.0437% (inactive) | –
COc1nn(CSP(=S)(OC)OC)c(=O)s1 | 0.482% (inactive) | –
CCc1ccc(C(=O)NN(C(=O)c2cc(C)cc(C)c2)C(C)(C)C)cc1 | -0.143% (inactive) | –
CCOP(O)OCC | -0.02% (inactive) | –
CCCCCCCCCCOC(=O)c1ccccc1C(=O)OCCCCCCCCCC | -0.0267% (inactive) | –
CCCC(Cn1cncn1)c1ccc(Cl)cc1Cl (centres undefined) | -0.0064% (inactive) | –
CCOC(=O)COc1cc(-c2nn(C)c(OC(F)F)c2Cl)c(F)cc1Cl | -0.0807% (inactive) | –
O=C(Nc1ccccc1)Nc1cnns1 | -0.64% (inactive) | –
CC(=O)[C@H]1CC[C@H]2[C@@H]3CC[C@H]4C[C@](C)(O)CC[C@]4(C)[C@H]3CC[C@]12C | -0.0554% [at 46 µM] (inactive) | –
CCOP(=S)(OCC)SCSCC | 0.363% (inactive) | –
O=C(CCl)c1ccc(Cl)cc1Cl | – | inactive
O=C(OC1CCCCC1)c1ccccc1C(=O)OC1CCCCC1 | -0.208% [at 95.7 µM] (inactive) | –
NCC(CC(=O)O)c1ccc(Cl)cc1 (centres undefined) | 0.0039% [at 46 µM] (inactive) | –
CN1[C@@H]2CC[C@H]1CC(OC(=O)c1cc(Cl)cc(Cl)c1)C2 (some centres undefined) | 0.164% [at 46 µM] (inactive) | –
Clc1cc(Cl)c(Cl)c(Cl)c1 | -0.525% (inactive) | –
ClCCCCBr | -0.693% (inactive) | –
